Results on 59 molecules are retold here after PubChem BioAssay AID686978 (National Center for Advancing Translational Sciences (NCATS), 2013).

In all, about 420,000 compounds went through this assay and about 64,000 (15%) were called active. About 27% were inconclusive and are not listed. Calls follow the shape of the dose curve; as a rule, active = well fitted inhibition curve with a large enough effect; inconclusive = small, poorly fitted or top-dose-only effect; inactive = flat fitted curve, though single readings scatter. A selection follows. Entries that show only a call come without a potency. Peptide text beside a SMILES is read from it.
Potency is read from the fitted curve at half-maximal effect.

The nature of the assay: qHTS for Inhibitors of human tyrosyl-DNA phosphodiesterase 1 (TDP1): qHTS in cells in absence of CPT. Also: nearly all actives have a fitted effect of over 55% in size. Particulars: DT40 Tdp1-/- hTDP1 cells, no CPT, ATP luminescence, 48 h; activity change, negative = growth inhibition: at 46.2 µM (top of the series). The method, boiled down:
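Camptothecin absent (DMSO only). Human TDP1-complemented DT40 knockout cells, 400 cells/well, 37 °C for minimum 48 hr; ATP measured via CellTiter-Glo, 30 min dark incubation, luminescence.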
On to `CC(C)(C)NC(=O)C(CCc1ccccc1)n1c(=O)c(-c2ccccc2)nc2ccccc21` (centres undefined), for which the Potency was 2.91 µM (active).
In the case of `Nc1[nH][nH]c(=O)c1N=Nc1ccc2c(c1)OCO2` it was “inactive”.
`O=C1/C(=C\Nc2ccccc2)CCN1c1ncccn1`: the Potency result is “inactive”.
With `COc1ccc(NC(=O)C(CC(C)C)NS(=O)(=O)c2ccc3c(c2)CCN3C(C)=O)cc1OC` (centres undefined), the Potency entry is “inactive”.
As to `CN(C)CCNC(=O)c1[nH]nc2c1CCc1ccccc1-2`, the Potency entry is “inactive”.
Consider `Cc1ccc(NC(=O)CCOc2ccccc2)cc1S(=O)(=O)Nc1ccccc1Cl`, for which the Potency entry was “inactive”.
As to `O=C(Nc1cccc(C(F)(F)F)c1)c1cnccn1`, the Potency result is “inactive”.
On to `CC(C)NC(=O)NC(=O)COC(=O)c1ccc(NC(=O)CC#N)cc1`, for which the Potency result was “inactive”.
The value for `CC[C@H](C)CCCCC(=O)N[C@@H](CCN)C(=O)N[C@H](C(=O)N[C@@H](CCN)C(=O)N[C@H]1CCNC(=O)[C@@H]([C@H](C)O)NC(=O)[C@H](CCN)NC(=O)[C@H](CCN)NC(=O)[C@H](CC(C)C)NC(=O)[C@@H](CC(C)C)NC(=O)[C@H](CCN)NC1=O)[C@@H](C)O` (HELM PEPTIDE1{[CC[C@H](C)CCCCC(=O)[*:2]].[Dab].T.[Dab].[Dab].[Dab].[dL].L.[Dab].[Dab].[dT]}$PEPTIDE1,PEPTIDE1,5:R3-11:R2$$$V2.0) was “inactive”; that for `Cc1nnc2n1N=C(c1ccccc1)CS2` was “inactive”.
For the molecule `COc1ccc(C(=O)Nc2onc3c2CCCC3)cc1`, the Potency entry is “inactive”.
The value for `COc1ccccc1C(=O)N/C(=C/c1ccc2c(c1)OCO2)C(=O)Nc1cccc(C(=O)O)c1` was “inactive”; that for `CN1CCCc2cc(C#N)c(=O)[nH]c21` was “inactive”.
For `Cc1ccc(-c2c(C)n([O-])c3c([n+]2=O)CCC3)cc1`, the Potency entry was “inactive”.
In the case of `Cc1cc(=O)oc(C)c1C(=O)N1CCCCC1` it was “inactive”; in that of `O=C(NC(=O)N1CCOCC1)c1ccccc1`, “inactive”; in that of `CC(=O)NC(Cc1ccccc1)C(=O)NC1CCN(c2ncccc2[N+](=O)[O-])CC1` (centres undefined), “inactive”.
Regarding `COCc1c(C(=O)OCc2c(C)noc2C)oc2ccccc12`, the Potency entry was “inactive”.
In the case of `NNC(=O)c1nnn(-c2nonc2N)c1CN1CCCC1` it was “inactive”.
Turning to `CC(Oc1ccc(Cl)cc1)C(=O)Nc1ncccn1` (centres undefined), the Potency result is “inactive”.
For `O=C(Nc1cccc(C(F)(F)F)c1)c1cc(Br)cc(Br)c1O`, the Potency was 13.3 µM (active).
With `COc1ccc(Br)cc1/C=N/NC(=O)c1cccc(S(=O)(=O)N2CCOCC2)c1`, the Potency entry is “inactive”.
For the molecule `O=C(NCCCN1CCCC1=O)c1cccc(S(=O)(=O)NCc2ccccc2)c1`, the Potency result was “inactive”.
Regarding `COc1ccc(NC(=O)CN2C(=O)CSC2=O)cc1`, the Potency entry was “inactive”.
On to `COc1ccccc1/C=C/C(=O)NC1CC2CCC1C2` (centres undefined), for which the Potency result is “inactive”.
`O=C(NC1(C(F)(F)F)NC(=O)N(C2CCCCC2)C1=O)c1ccco1` (centres undefined): the Potency entry is “inactive”.
For `COc1cc(C(=O)Nc2ncccc2C)ccc1OCC(=O)N1CCOCC1`, the Potency entry was “inactive”.
On to `Fc1ccc(Nc2nc(SCc3ccccc3Cl)nc3ccccc23)cc1`, for which the Potency was 16.4 µM (active).
For `CCOC(=O)C(=CNNc1ccsc1C(=O)OC)C(=O)OCC`, the Potency was 10.3 µM (active).
In the case of `CCOc1cc(/C=N/O)ccc1OCc1ccccc1F` it was “inactive”; in that of `Cc1nc(-c2ccccc2)sc1C(=O)/C=C/c1ccccc1`, 18.4 µM (active); in that of `COc1ccccc1/C=C/C=N/NC(=O)CN1CCN(Cc2ccccc2)CC1`, “inactive”.
On to `N#Cc1ccc(-c2cccs2)nc1SCc1ccc(Br)cc1`, for which the Potency result is “inactive”.
With `CC1(c2ccc(Cl)cc2)NC(=O)N(CC(=O)c2ccc3c(c2)OCO3)C1=O` (centres undefined), the Potency result is “inactive”.
For `O=C(CCc1ccccc1)NNC(=O)COc1ccc(Cl)cc1`, the Potency entry is “inactive”.
`CC(C)(C)CC(C)(C)NCC(O)COCCOc1ccc(Br)cc1` (centres undefined): the Potency was 2.31 µM (active).
Turning to `COc1ccc(C(=O)Nc2ccccc2C(=O)N/N=C/c2ccc(O)c(OC)c2)cc1`, the Potency was 20.6 µM (active).
In the case of `CCN(CC)CCCN1C(=O)C(=O)/C(=C(/O)c2c(C)nc3ccccn23)C1c1ccc(C)o1` (centres undefined) it was “inactive”; in that of `Cc1ccnc(NC(=O)c2ccc(Cl)c([N+](=O)[O-])c2)c1`, “inactive”.
Regarding `COc1ccc(-c2csc(NC(=O)c3ccc(N4C(=O)CCC4=O)cc3)n2)cc1OC`, the Potency result was “inactive”.
Turning to `CC(=O)N1CC(=O)N(CC(=O)Nc2ccc(Br)cc2)C1=S`, the Potency entry was “inactive”.
Consider `CCCC(=O)NC(=S)Nc1ccc(CN2CCOCC2)cc1`, for which the Potency entry was “inactive”.
The value for `Cc1cccc2c3c(ccc12)C1=C(C(=O)C3=O)C(C)CO1` (centres undefined) was “inactive”.
In the case of `CSc1ncccc1C(=O)Nc1nc2ccc(F)cc2s1` it was “inactive”.
`Fc1cc(Br)ccc1NC(=S)Nc1cccnc1`: the Potency entry is “inactive”.
Turning to `Cc1ccc(NNC(=O)C2CCC2)cc1C`, the Potency result is “inactive”.
On to `COc1ccc(/C=N/NC(=O)c2cc(-c3cccc(C)c3)nc3ccccc23)cc1O`, for which the Potency was 2.31 µM (active).
`O=C(CSc1nnc(-c2ccoc2)o1)N1CCOCC1`: the Potency entry was “inactive”.
As to `O=C(c1ccc(N2CCCC2=O)cc1)N1CCN(c2ccc(C(F)(F)F)cc2[N+](=O)[O-])CC1`, the Potency is 2.31 µM (active).
In the case of `CCOC(=O)CSc1nc2c(sc(=S)n2CCc2ccccc2)c(=O)n1Cc1ccco1` it was 16.4 µM (active); in that of `Fc1cccc(/C=N\N=C/c2cccc(F)c2)c1`, “inactive”; in that of `C/C(=N\N)c1c(-c2ccccc2)c2cc(Br)ccc2[nH]c1=O`, “inactive”.
Turning to `CCOC(=O)c1csc(NC(=O)c2ccc(S(=O)(=O)N3CCCC3)cc2)n1`, the Potency result was “inactive”.
As to `Cc1ccnc(NC(=O)CCC(=O)N(CC(=O)NCc2ccccc2)Cc2ccco2)c1`, the Potency entry was “inactive”.
Consider `NS(=O)(=O)c1ccc(NC(=O)/C=C/c2ccccc2Cl)cc1`, for which the Potency entry was “inactive”.
Regarding `Cc1cccc(CSc2nc3c(c(=O)n2C)SCC3)c1`, the Potency was 14.6 µM (active).
For `COc1ccc(-n2ccn(CC(=O)Nc3ccc(C)c(C)c3)c(=O)c2=O)cc1OC`, the Potency result was “inactive”.
With `CC1(C)NC(=O)N(CC(=O)Nc2ccc(-c3ccccc3)cc2)C1=O`, the Potency entry was “inactive”.
The value for `Cc1cccc(CN2CCC(n3nccc3NC(=O)c3ccccc3C)CC2)n1` was “inactive”.
